Among the data in PubChem BioAssay AID652115 (Broad Institute, 2013) are inhibition values, retold here.

A word on the inhibition: it is the relative decrease from the control value, in per cent.

Screen size: about 330,000 compounds; about 3,800 (1.2%) were called active. For the sample, actives were picked, then their nearest neighbours and some compounds at random. Values without a mark were called inactive. No stated cut-off is given here; in the data, active means inhibition above about 15%; inconclusive means no clear call, values can overlap the other calls; inactive means below that.

The target in the assay is NAD-dependent protein deacylase sirtuin-5, mitochondrial (Homo sapiens) (UniProt Q9NXA8). Put plainly: SIRT5 desuccinylase inhibitors, primary screen, biochemical, fluorescence imaging, single point, set 5 (AID 652115). As to conditions: Purified SirT5, succinyl-peptide AMC, trypsin-coupled fluorescence; at 15 µM; active compounds read high.
Sequence of NAD-dependent protein deacylase sirtuin-5, mitochondrial (Homo sapiens) (Q9NXA8 whole entry, looked up): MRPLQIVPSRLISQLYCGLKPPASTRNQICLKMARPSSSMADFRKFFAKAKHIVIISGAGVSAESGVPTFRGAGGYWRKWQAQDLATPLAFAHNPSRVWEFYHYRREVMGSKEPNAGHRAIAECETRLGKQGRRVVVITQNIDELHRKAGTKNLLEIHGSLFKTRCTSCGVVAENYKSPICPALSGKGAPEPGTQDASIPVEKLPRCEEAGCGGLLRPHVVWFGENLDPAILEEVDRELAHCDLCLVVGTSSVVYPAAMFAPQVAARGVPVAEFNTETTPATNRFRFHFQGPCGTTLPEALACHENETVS
For `COC(=O)C1=C(c2ccc(OCc3ccccc3)cc2)C[C@@H]2CC[C@H]1N2C(=O)NCc1cccc(F)c1`, the inhibition was -8.66%. As for `O=C1NCN(c2ccccc2)C12CCN(C(c1cccs1)c1nnnn1C1CCCCC1)CC2` (stereo not given), the inhibition is 3.05%. With `S=C(NCCc1ccccc1)N1Cc2cc(N3CCOCC3)ccc2-n2nncc2C1` the figure was 0.564%.

Turning to `COc1ccc(N2C(=O)/C(=C/c3ccco3)C(=O)NC2=S)cc1`, the inhibition was 44.4% (active).

`CC(=O)Nc1ccc(C(=O)C(Cc2ccccc2)N(C)C)cc1` (stereo not given): the inhibition was 18.6% (active).

Take `CC(Cc1ccccc1)NC=O` (stereo not given): the inhibition is -0.859%. `COc1ccc(CN2C(=O)NC(=O)/C(=C\c3ccc(OC)c(OC)c3OC)C2=O)cc1`: the inhibition is -0.842%.

For the compound `O=C(COC(=O)Cc1ccccc1)Nc1ccc(F)cc1`, the inhibition is -1.48%. For `COC(=O)[C@H]1[C@H](CO)[C@H]2Cn3c(cccc3=O)[C@H]2N1CC1CC1`, the inhibition is 0.308%. Regarding `COc1cccc(N2C(=O)NC(=O)/C(=C\c3cn(C)c4ccccc34)C2=O)c1`, the inhibition is -7.3%.
